According to PubChem BioAssay (NCI):
Compounds without any hit were thinned out: in the full panel of roughly 83,000, 20% have a hit.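 Single-dose data. Exposure time 48 hours. Values below 10 considered active.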 Unmarked numbers belong to inactive results. Activity calls are given as the source filed them.

What was measured:
Test in all cases: NCI-60 one-dose screen, 48 h (100 = growth as untreated, 0 = no growth, -100 = all killed)
Details in all cases: 10 µM unless noted
T-47D breast = test system: T-47D breast
BT-549 breast = test system: BT-549 breast
MDA-MB-435 melanoma = test system: MDA-MB-435 melanoma
SW-620 colon = test system: SW-620 colon
MCF7 breast = test system: MCF7 breast
HCT-116 colon = test system: HCT-116 colon
HCC-2998 colon = test system: HCC-2998 colon
KM12 colon = test system: KM12 colon

Structure (SMILES) | growth (T-47D breast) | growth (BT-549 breast) | growth (MDA-MB-435 melanoma) | growth (SW-620 colon) | growth (MCF7 breast) | growth (HCT-116 colon) | growth (HCC-2998 colon) | growth (KM12 colon)
Cc1nn(CCO)c(C)c1N=[N+]([O-])c1c(C)nn(CCO)c1C | -3.43% (active) | 50.5% | -25.4% (active) | -61.2% (active) | 4.45% (active) | -81.9% (active) | 109% | 81%
O=C(NOC(=O)c1ccccc1)c1ccccc1 | 101% | 107% | 96.4% | 93.8% | 107% | 95.7% | 112% | 101%
COc1ccc(NC(=O)/C(=C/N2C(=O)/C(=C/c3ccc(OC)c(OC)c3)NC2=S)C(C)=O)cc1 | 19.1% | 55.2% | 72.2% | 83.6% | 40.9% | 73.7% | 88.7% | 95.1%
CCOC(=O)c1[nH]c(C#N)c(C(=O)OCC)c1C | 96.6% | 109% | 94.4% | 103% | 103% | 103% | 103% | 107%
Cc1cc(C(=O)c2ccc(Cl)cc2)ccc1O | 97% | 94.7% | 95.6% | 98% | 108% | 84.8% | 102% | 103%
O=C(O)c1cc2c(s1)C(=O)c1sccc1C2=O | 36% | -89.8% (active) | -99.6% (active) | -3.95% (active) | -56.6% (active) | -27.7% (active) | 8.88% (active) | 79.9%
C/C=C/c1cc2c(c(=O)o1)C(=O)[C@@H](O)[C@H](C)O2 | 20.4% | 18.2% | 65.6% | 19.5% | 26.1% | 14.1% | 79.5% | 42.2%
O=C(c1ccccc1)C(Br)[N+](=O)[O-] (stereo unspecified) | 65.3% | 92.6% | 96% | 38.8% | 58.8% | 63% | 111% | 100%
O=C(Nc1ccc(Cl)c(Cl)c1)Nc1ccccc1O | 50.7% | 105% | 76.2% | 90.1% | 51.9% | 60.7% | 80.4% | 96.5%
CCc1oc2ccccc2c1C(=O)c1cc(Br)c(O)c(Br)c1 | 62.1% | 35.4% | -11.1% (active) | 61.4% | 69.2% | 73.5% | 85.9% | 77.5%
CCCCCC/C=C1\CCC(CN2CCCC2)C1=O (stereo unspecified) | 77.7% | 104% | 109% | 97.9% | 7.97% (active) | 84.5% | 107% | 75.4%
O=C(c1ccccc1)N(CCCl)C(=O)N(CCCl)C(=O)c1ccccc1 | 86% | 100% | 102% | 110% | 101% | 90% | 104% | 102%
Cc1oc2c(C)c3oc(=O)cc(C)c3cc2c1CCl | 53.9% | 68.8% | 63.4% | 76.7% | 49% | 71.1% | 98.8% | 90.1%
Cc1cccc2c(N)c3ccccc3nc12 | -2.75% (active) | 14% | -12.1% (active) | 0.0537% (active) | 5.35% (active) | 0.783% (active) | 2.09% (active) | 9.35% (active)
Nc1ccc(Oc2ccccc2)c(Cl)c1 | 86.6% | 97.6% | 93.6% | 107% | 95.6% | 79.3% | 113% | 104%
Nc1cc(-c2ccccc2)ccc1O | 88.3% | 79.3% | 111% | 121% | 102% | 98.1% | 83.8% | 102%
O=C(Nc1cccc(C(F)(F)F)c1)Oc1ccc(Cl)c2cccnc12 | 22% | 37.5% | 28% | 12.8% | 61.1% | 0.974% (active) | 92.7% | 25.4%
CCCCCCCCCCCCN1C(C)=CS/C1=C\C=C\c1scc(C)[n+]1CCCCCCCCCCCC | 13.8% | 23.7% | 13.6% | 30.7% | 7.9% (active) | 17.7% | 28.4% | 14.8%
CC(C)(C)c1ccc(CCO)cc1 | 106% | 86.1% | 89% | 114% | 101% | 99.7% | 95.2% | 115%
Cc1cc(C(N)=O)cc(C)c1C(=O)OCCCl | 95.8% | 111% | 98% | 103% | 101% | 97% | 95.8% | 93.6%
COC(=O)C(=[N+]=[N-])C(=O)c1ccc([N+](=O)[O-])o1 | 89.7% | 101% | 103% | 44% | 65.1% | 73.4% | 107% | 94.9%
O=C(Cc1ccccc1)C(F)(F)F | 95.4% | 97.5% | 104% | 108% | 103% | 95.5% | 108% | 103%
OC(Cc1cc(CC(O)(C(F)(F)F)C(F)(F)F)nc(CC(O)(C(F)(F)F)C(F)(F)F)c1)(C(F)(F)F)C(F)(F)F | -1.31% (active) | 11.3% | 0.574% (active) | 14.6% | 4.14% (active) | 3.99% (active) | 23.9% | 1.25% (active)
O=C(c1ccccc1)c1ccc(O)c2ncccc12 | 10.6% | 56.3% | 56.7% | 17.1% | 10.5% | 13.7% | 35.8% | 27%
CCC(=O)c1cc([N+](=O)[O-])c(Br)s1 | -46.2% (active) | 108% | 96.9% | 35.4% | 62.6% | 1.06% (active) | 92.7% | 93.8%
CCC1C[N+]2=C(c3cc(OC)c(OC)cc3CC2)c2c1cc1n2CCc2cc(OC)c(OC)cc2-1 (stereo unspecified) | 6.69% (active) | 26.7% | 5.51% (active) | 48.8% | 9.71% (active) | 40.4% | 34% | 7.73% (active)

Structure (SMILES) | growth (T-47D breast) | growth (BT-549 breast) | growth (MDA-MB-435 melanoma) | growth (SW-620 colon) | growth (MCF7 breast) | growth (HCT-116 colon) | growth (HCC-2998 colon) | growth (KM12 colon)
NC(=S)N/N=C\c1nccc2c(N)cccc12 | 11% | 41% | 30.3% | 37.2% | 22.1% | 19.2% | 44.4% | 26.7%
CCOc1ccc(C(CN2CCOCC2)C(C)=O)cc1OC (stereo unspecified) | 33.2% | 91.2% | 97.6% | 60% | 13.4% | 97.3% | 115% | 93.3%
NNc1ccc(Cl)cc1Cl | 52% | 88.7% | 96.6% | 53.7% | 74.8% | 87.1% | 93.9% | 51.3%
CCOC(=O)C1=NN(c2ccccc2)C(=O)/C1=C\N1C(=O)/C(=C/c2cccc(O)c2)SC1=S | 93% | 97% | 109% | 97.6% | 91.8% | 88.8% | 99.8% | 100%
c1csc(-c2[nH]nc3c2CCc2ccccc2-3)c1 | -61.7% (active) | 98.5% | 104% | 106% | 5.26% (active) | 99.1% | 43.6% | 23.5%
N#CC(=C1SCS1)[N+](=O)[O-] | 29.1% | -6.56% (active) | 16.4% | 19.3% | 16.7% | 35.8% | 27% | 14.2%
CCN(CC)CCNc1ccc([N+](=O)[O-])c2sc3ccccc3c(=O)c12 | 45.5% | 72% | 18.4% | -5.78% (active) | 8.95% (active) | 17.9% | 36.6% | 22.9%
NC(CS/C(Cl)=C/Cl)C(=O)O (stereo unspecified) | -7.75% (active) | 51% | 58.6% | 104% | 45.1% | 84.4% | 102% | 98.1%
Cc1c(O)ccc(SC#N)c1C | 94% | 104% | 105% | 103% | 116% | 88% | 96.5% | 97.2%
O=[N+]([O-])c1ccc(N2CCN(Cc3ccccc3)CC2)c2c1no[n+]2[O-] | 57.5% | -25.5% (active) | -28.9% (active) | -68.2% (active) | 7.84% (active) | -86% (active) | -14.4% (active) | -52.2% (active)
O=C1C=Cc2ccccc2/C1=C/c1nc(-c2ccccc2)oc1O | 65.5% | 102% | 97.5% | 97.4% | 39.6% | 81.5% | 129% | 92.1%
O=C1C=CC(=O)N1c1ccc(O)cc1 | 83.3% | 103% | 107% | 95.6% | 102% | 106% | 105% | 109%
COC(=O)c1ccc(=O)c2nc3/c(=C/O)c(O)cc(=O)c3[nH]c12 | 25.6% | 5.85% (active) | 23.4% | 29.5% | 2.95% (active) | -19% (active) | 24.9% | 31.1%
NC(=S)N/N=C\c1nccc2c(C(F)(F)F)cccc12 | 13.9% | 7.77% (active) | 32.6% | 29.8% | 10.5% | 9.27% (active) | 26.6% | 16%
CCCCCCCCCCCCCCCCCC1=NCCCN1CCO | 103% | 99.9% | 115% | 98.9% | 86.7% | 114% | 93.4% | 106%
O=C(O)c1ccc2c(c1)C(=O)c1ccccc1C2=O | 99.7% | 107% | 102% | 97% | 97.7% | 106% | 104% | 98.9%
CCOc1ccc2c(c1)/C(=C\C=C\C1CC(C)C3CC(OCC)CCC3N1CC)CC(C)N2CC (stereo unspecified) | 9.32% (active) | 0.574% (active) | -20.6% (active) | 17.1% | 3.06% (active) | 10.7% | 28.5% | 0.998% (active)
O=[N+]([O-])CC(O)c1ccccc1 (stereo unspecified) | 100% | 112% | 91.1% | 105% | 81.1% | 78.6% | 98.9% | 97.4%
O=[N+]([O-])c1ccc(C(Br)c2ccc([N+](=O)[O-])cc2)cc1 | 83.8% | 77.3% | 64.8% | 11.1% | 70.8% | 21.3% | 90.4% | 60.3%
Cc1cc(C)c(C#N)c(Sc2nc(C)c([N+](=O)[O-])c(C)c2C#N)n1 | 68.7% | 43.1% | 42.9% | 19.2% | 26.4% | 9.65% (active) | 100% | 60.8%
COC1CC(C)C(OC)c2cc(O)cc(c2O)NC(=O)/C(C)=C/C=C\C(C)C(OC(N)=O)/C(C)=C\C(C)C1OC (stereo unspecified) | 1.33% (active) | -44.8% (active) | 12.7% | 2.74% (active) | 20.8% | -92.8% (active) | -11.6% (active) | -46.4% (active)
COc1cc(NCc2ccc3nc(N)nc(N)c3c2C)cc(OC)c1OC (tested in a mixture with another compound) | 47.1% | 56.1% | 33.1% | 32.4% | 21.3% | 20.6% | 14.3% | 14.8%
CC(=O)c1c(O)c(C)c(O)c2c1OC1=CC(=O)C(C(C)=O)C(=O)C12C (stereo unspecified) | 102% | 55.8% | 78.5% | 74.7% | 128% | 94% | 58.1% | 72.6%
N=C(N)Sc1cccc[n+]1[O-] | 63.1% | 80.3% | 62.9% | 46.9% | 14.6% | 9.31% (active) | 74.7% | 55.1%
CCOc1cc(F)c([N+](=O)[O-])cc1[N+](=O)[O-] | 24.5% | 87.3% | 37.2% | 19.8% | 15.9% | 9.26% (active) | 98.7% | -44.7% (active)
CCCCCCCCCCCCCCCC[N+]1(C)CCCC1c1cccnc1 (stereo unspecified) | 45.2% | -6.27% (active) | 63.9% | 53.2% | 41% | 35% | 19.8% | 41.7%
